# Experimental data as given in PubChem BioAssay AID1209 (Sanford-Burnham Center for Chemical Genomics, 2008).
# About 810 (0.43%) of roughly 190,000 compounds were called active. This is one part of a sample in which actives are shown more often than they occur. No stated cut-off is given here; in the data, active means inhibition above about 50%; inactive means the rest.
# Molecular target: Mannose-6-phosphate isomerase (Homo sapiens) (UniProt P34949)
# Experiment: MPI enzyme activity inhibition – biochemical, fluorescence intensity, coupled assay, primary screen (AID 1209);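 further: plate controls were DMSO vehicle for no effect and wells lacking substrate for full effect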
# Details: purified PMI enzyme, at 20 µM, stronger effect = higher value
# Mannose-6-phosphate isomerase (Homo sapiens), sequence (P34949 whole entry, looked up): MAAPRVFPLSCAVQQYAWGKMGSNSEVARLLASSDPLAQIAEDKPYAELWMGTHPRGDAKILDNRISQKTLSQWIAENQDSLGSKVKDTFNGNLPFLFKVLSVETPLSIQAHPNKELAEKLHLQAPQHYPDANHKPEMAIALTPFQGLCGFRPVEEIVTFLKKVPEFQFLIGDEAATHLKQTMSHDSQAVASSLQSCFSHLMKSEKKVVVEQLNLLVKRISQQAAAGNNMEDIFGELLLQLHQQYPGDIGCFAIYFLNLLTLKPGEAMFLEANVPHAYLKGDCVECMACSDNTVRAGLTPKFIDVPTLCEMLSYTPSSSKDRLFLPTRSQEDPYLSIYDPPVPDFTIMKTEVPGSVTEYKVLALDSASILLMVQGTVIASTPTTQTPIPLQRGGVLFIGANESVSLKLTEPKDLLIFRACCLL
row,SMILES,inhibition
1,O=C(O)CCC(=O)N1CCN(c2ccc(C(=O)c3ccc(F)cc3)cc2)CC1,2.5% (inactive)
2,COc1cc(C)c(NC(c2ccccc2)c2ccccc2)cc1OC,16.1% (inactive)
3,CCCN1C2CCCC1CC(NC(=S)Nc1cc(C)cc(C)c1)C2 (stereo not drawn),7.1% (inactive)
4,CC(=O)C1=C(c2ccccc2)NC(=S)NC1c1ccc(O)c(O)c1 (stereo not drawn),44.9% (inactive)
5,COc1ccccc1-n1c(=S)[nH]c2c(sc(=S)n2-c2ccccc2)c1=O,-4.5% (inactive)
6,O=C(O)c1cccc(N2C(=O)/C(=C/c3ccc(SCc4ccc(Cl)cc4)o3)SC2=S)c1,73.3% (active)
7,CCOC(=O)c1sc(NC(=O)CSc2nc(C)cc(C(F)(F)F)n2)c(C#N)c1C,26.6% (inactive)
8,COc1ccc(NC(=S)Nn2cnnc2)cc1OC,61.2% (active)
9,COC(=O)c1cc(=O)nc2sc(-c3ccccc3)nn12,-2.3% (inactive)
10,C#CCOCCOCCOCCNc1nc(N2CCN(C(=O)C([C@@H](C)CC)n3cc(C(N)Cc4ccc(O)cc4)nn3)CC2)nc(N2CCN(C(=O)[C@H](CCC(=O)O)n3cc(C(N)CC(C)C)nn3)CC2)n1 (stereo partly drawn),-18.6% (inactive)
11,CCn1c(C)nc2cc(C(=O)N/N=C/c3cccc(OC)c3O)ccc21,5.6% (inactive)
12,COC(=O)[C@H](CC(C)C)NC(=O)CCc1nnc(COc2ccccc2)o1,-1.7% (inactive)
13,Cc1cc(SCC(=O)N/N=C/c2ccc(O)c(O)c2)c(C)cc1Br,18% (inactive)
14,CC(C)(C)c1nc(SCC(=O)N2CC(=O)Nc3ccccc32)c2ccccc2n1,3.4% (inactive)
15,NC(=S)N/N=C\c1c2ccccc2cc2ccccc12,-64.6% (inactive)
16,CC(NC(=O)COC(=O)c1ccco1)c1ccccc1 (stereo not drawn),6.4% (inactive)
17,CNC(=O)NCC12CC3CC(CC(C3)C1)C2,0% (inactive)
18,CC(=O)c1c(O)c(C)c(-c2ccccc2)n(-c2ccccc2)c1=O,2.2% (inactive)
19,NC(=O)COC(=O)c1c2c(nc3ccccc13)CCCC2,-8.6% (inactive)
20,O=C(Nc1ccccc1OC(F)F)c1ccc(F)cc1,109% (active)
21,O=C(CN1C(=O)c2ccccc2C1=O)Nc1cccc(S(=O)(=O)Nc2ccccc2Cl)c1,12.3% (inactive)
22,Cn1c(C(C#N)C(=O)Cc2cccc3ccccc23)nc2ccccc21 (stereo not drawn),-7.2% (inactive)
23,O=C(CSc1ccc(-c2ccccn2)nn1)c1ccccc1,-14.4% (inactive)
24,COC(=O)c1ccc(OC)cc1OCC(=O)N1CCN(c2ccc(F)cc2)CC1,13.1% (inactive)
25,COC(=O)c1cn(C(=O)c2ccc(C)cc2)c2ccccc12,12.6% (inactive)

row,SMILES,inhibition
1,COc1ccccc1NS(=O)(=O)c1cc(N)ccc1N1CCCCC1,67.5% (active)
2,O=C(CSc1nc(-c2ccccc2)nc2ccccc12)Nc1cccc(C(=O)O)c1,20.6% (inactive)
3,COc1ccc(C(=O)COC(=O)c2cccnc2Cl)c(OC)c1,0.1% (inactive)
4,O=C(Nc1nc(-c2ccc(Oc3ccccc3)cc2)cs1)C1=COCCO1,19.1% (inactive)
5,Cc1cccc(Nc2c([N+](=O)[O-])c(=O)n(C)c3ccccc23)c1,2.7% (inactive)
6,Cc1cccc(NC(=S)NNC(=O)c2csc(C)c2)c1,-3.7% (inactive)
7,CCOc1ccc(NC(=O)CSc2nnc(-c3ccccn3)n2C)cc1,2.1% (inactive)
8,COc1ccccc1NS(=O)(=O)c1cc(NC(=O)C2CC2)ccc1N1CCOCC1,15% (inactive)
9,CCOC(=O)c1c(-c2cccs2)csc1N,51% (active)
10,Cc1ccc(C(=O)Nc2ccc(Cl)cc2C)c(Cl)c1,-5.9% (inactive)
11,Cc1cc(C)cc(NC(=S)N2CCN(c3ccc(F)cc3)CC2)c1,10% (inactive)
12,Cc1ccc(-c2nnc3n2N=C(c2ccc(Br)cc2)CS3)cc1,-12.4% (inactive)
13,CCOc1cccc(CNc2ccc(O)cc2)c1OCc1ccc(Cl)cc1,53.9% (active)
14,Cc1ccc(CNC(=O)CCNC(=O)c2ccco2)cc1,-8.4% (inactive)
15,CC(C)(C)C1CCc2c(C(=O)NNC(=O)CCCC(=O)O)csc2C1 (stereo not drawn),-6.1% (inactive)
16,COc1ccc([C@@H]2C[C@H]3CN(c4ccccc4)C(=O)[C@]34CCCN24)c(OC)c1OC,-8.3% (inactive)
17,COc1ccc(NC(C)=O)cc1NC(C)C(=O)Nc1ccc(F)c(F)c1F (stereo not drawn),13.6% (inactive)
18,COCCNC(=O)/C(C#N)=C\c1ccc(CNS(=O)(=O)c2ccc(C)cc2)o1,6.2% (inactive)
19,COc1ccc(-c2cc(=O)c3cc(OC)ccc3o2)cc1,-5% (inactive)
20,O=C(N/N=C/c1ccc(-c2ccccc2[N+](=O)[O-])o1)c1cncc(Br)c1,33.3% (inactive)
21,COc1cc(OC)cc(C(=O)NNC(=O)Cc2ccc(OC)c(S(=O)(=O)N3CCOCC3)c2)c1,2.7% (inactive)
22,Cc1cc(C)nc(-n2nc(C)cc2NC(=O)c2cccc(S(=O)(=O)N3CCCCC3)c2)n1,15.9% (inactive)
23,Oc1ccc(CNc2ccc(F)cc2)c2cccnc12,36.2% (inactive)
24,COc1ccc2c(c1)-c1nc(/N=C/c3cccc(OC)c3O)sc1CC2,65.8% (active)
25,CCOC(=O)CC(=O)Nc1ccc(Br)cc1C(=O)O,7.4% (inactive)

row,SMILES,inhibition
1,CC(=O)N1N=C(c2cccc(Cl)c2)OC1c1cccc([N+](=O)[O-])c1 (stereo not drawn),10.4% (inactive)
2,Cc1nn(C2CCS(=O)(=O)C2)c(Cl)c1/C=C/C(=O)OCC(=O)Nc1ccccc1[N+](=O)[O-] (stereo not drawn),18.2% (inactive)
3,CCOC(=O)C1=C(C)NC2(O)c3ccccc3C(=O)C12O (stereo not drawn),12.1% (inactive)
4,Cc1cc(C)c(S(=O)(=O)Nc2ccc(O)c(Sc3ncn[nH]3)c2)c(C)c1,6.8% (inactive)
5,Cc1ccc(NC(=S)N(CCCN2CCC(C)CC2)Cc2ccco2)cc1,81.3% (active)
6,O=C(NNC(=O)C1C2CCC(C2)C1C(=O)O)c1cccc(Cl)c1 (stereo not drawn),-7.9% (inactive)
7,NC1=Nc2cccc3cccc1c23,12.8% (inactive)
8,Cc1cc(/N=C/N(C)C)on1,4.8% (inactive)
9,N#CCN1CCCC(C(N)=O)C1 (stereo not drawn),-5.3% (inactive)
10,N#CC(C(=O)NC1CCCCC1)c1nc2ccccc2nc1N1CCN(c2ccc(F)cc2)CC1 (stereo not drawn),7.4% (inactive)
11,Nc1scc2c(C(=O)N/N=C/c3ccc(Cl)cc3)nn(-c3ccccc3)c(=O)c12,69.6% (active)
12,Fc1ccc(C2c3cccn3CCN2C(=S)Nc2cccc(Br)c2)cc1 (stereo not drawn),5.7% (inactive)
13,Cc1cccnc1Nc1nc(-c2ccc(O)c(O)c2)cs1,52.3% (active)
14,CC(Nc1oc(-c2ccco2)nc1C#N)c1ccccc1 (stereo not drawn),13.7% (inactive)
15,O=C(NN1CCN(Cc2ccccc2Cl)CC1)c1ccc(Br)cc1,-9.1% (inactive)
16,Cc1ccc(-c2nc3ncccc3o2)cc1NC(=O)COc1ccccc1,3.5% (inactive)
17,C=CCOc1c(Cl)cc(CNc2ccc(C)c(Cl)c2)cc1OC,13.1% (inactive)
18,Cn1c(=O)n(C)c2cc(S(=O)(=O)Nc3cc(Cl)ccc3O)ccc21,9.8% (inactive)
19,COc1cc(CNc2ccc3[nH]c(=O)[nH]c3c2)ccc1OCC(=O)NC(C)(C)C,82.4% (active)
20,CCNc1nc(NCC)nc(N/N=C/c2ccc(O)c(O)c2)n1,61.4% (active)
21,COc1cccc(NC(=S)NNC(=O)CCn2cc([N+](=O)[O-])cn2)c1,9.6% (inactive)
22,CCN(CC)C(=O)C1=C(C)NC(=S)NC1c1cccs1 (stereo not drawn),-9% (inactive)
23,COc1ccc(C(C)=O)c(OC(=O)c2ccc(OC)c(OC)c2)c1,17.5% (inactive)
24,Cc1ccc2nc(C)c(C(=O)N/N=C/c3ccc(C(=O)O)cc3)cc2c1,13.8% (inactive)
25,CCN(CC)c1ccc(/C=N/N2CCOCC2)c(O)c1,19.6% (inactive)

row,SMILES,inhibition
1,COc1ccc(-c2nc(N)ncc2-c2csc(C)n2)c(O)c1OC,6.8% (inactive)
2,CC1CCCN(CCC(=O)Nc2ccc(Br)cc2)C1 (stereo not drawn),-13.4% (inactive)
3,COC(=O)c1cccc(NC(N)=S)c1,-7.9% (inactive)
4,Oc1ccc(-c2csc(Nc3ncccn3)n2)cc1,-4.9% (inactive)
5,CCN1C(=O)c2cccc3c(S(=O)(=O)Nc4ccccc4)ccc1c23,-1% (inactive)
6,O=C(/C=C/NNC(=O)c1ccc(Cl)cc1)c1ccccc1,-4.1% (inactive)
7,Cc1nc2ccc(NC(=O)c3cc(S(=O)(=O)N4CCOCC4)ccc3C)cc2s1,9.8% (inactive)
8,O=[N+]([O-])c1c(NCCO)cc(N2CCN(Cc3ccc4c(c3)OCO4)CC2)c2nonc12,55.4% (active)
9,COC1=C(OC)C(=O)C(CCCCCCCCCCO)=C(C)C1=O,53.5% (active)
10,Cc1cc(NC(=S)N(CCCN2CCN(C)CC2)Cc2ccco2)ccc1Cl,3.6% (inactive)
11,Cc1cccnc1NC(=O)C1CCN(S(=O)(=O)c2c(C)noc2/C=C/c2ccco2)CC1,50.7% (active)
12,S=C(c1ccc(-c2ccc(Cl)cc2)o1)N1CCCCC1,9.1% (inactive)
13,O=c1cc(O)nc(SCc2ccccc2)[nH]1,17.4% (inactive)
14,CCN(CC)c1ccc(NC(=O)c2cccc(C)c2)cc1S(=O)(=O)Nc1ccccc1OC,53.3% (active)
15,c1ccc2c(c1)[nH]c1c(N3CCOCC3)ncnc12,7.2% (inactive)
16,COc1ccc(OC)c(NS(=O)(=O)c2ccc(NC(=O)c3ccc(NS(C)(=O)=O)cc3)cc2)c1,1.4% (inactive)
17,CCOc1ccc(CNC(=O)CCCOc2cc(=O)n(C)c3ccccc23)cc1,-6.3% (inactive)
18,COc1ccc(C(=O)NCc2ccccc2)cc1Br,1.4% (inactive)
19,Cc1cccc(NC(=O)C2CCN(S(=O)(=O)c3c(C)noc3/C=C/c3ccco3)CC2)n1,-3.8% (inactive)
20,O=C(NCc1ccco1)c1cccc(Nc2nc3ccc(Br)cc3[nH]2)c1,22% (inactive)
21,Cc1ccc(OCCn2c(=S)[nH]c3c(N)ncnc32)cc1,8.7% (inactive)
22,CNC(=S)Nc1ccc2nc(C)c(C)nc2c1,2.5% (inactive)
23,Cc1nnsc1SCC(=O)O,-12.4% (inactive)
